Common to all, as to conditions: mRNA level, 48 h; actives raise or lower the signal
Read-out in assay [1]: Early growth response protein 1 (EGR1) transcription factor, EGR1 (gene 1958)
Description: LTEA_HepaRG_EGR1: Life Technologies and Expression Analysis (LTEA) Assay for Early growth response protein 1 (EGR1) transcription factor using HepaRG (AID 2283490). The method in brief:
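Differentiated HepaRG cells in serum-free induction medium exposed 48 hours, duplicate, to 8 half-log concentrations up to 100 uM in 0.5% DMSO. EGR1 mRNA measured by TaqMan qRT-PCR, normalized to ACTB, GAPDH, POLR2A; bidirectional fit versus DMSO.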

Read-out in assay [2]: Ezrin (EZR), EZR (gene 7430)
Description: LTEA_HepaRG_EZR: Life Technologies and Expression Analysis (LTEA) Assay for Ezrin (EZR) using HepaRG (AID 2283491). The method in brief:
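EZR transcript levels came from Fluidigm qRT-PCR and were normalized to three housekeeping genes after 48 h chemical exposure of HepaRG cells. Dosing used an 8-point half-log series with a 100 uM top concentration in 0.5% DMSO, tested in duplicate; both directions were fitted versus vehicle.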

Read-out in assay [3]: Cytochrome P450 3A7 (Homo sapiens) (UniProt P24462)
Description: LTEA_HepaRG_CYP3A7: Life Technologies and Expression Analysis (LTEA) Assay for CYP3A7 using HepaRG (AID 2283492). In short, it runs like this: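 CYP3A7 transcript levels were read by TaqMan qRT-PCR on Fluidigm arrays after 48 h chemical exposure of human HepaRG cells, with housekeeping-gene normalisation. Eight half-log concentrations up to 100 uM in 0.5% DMSO were tested in duplicate.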

Read-out in a further assay: CYP3A5 (gene 1577)
Description: LTEA_HepaRG_CYP3A5: Life Technologies and Expression Analysis (LTEA) Assay for CYP3A5 using HepaRG (AID 2283493). The method in brief:
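mRNA induction or loss of CYP3A5 assessed in HepaRG after 48 h dosing, 100 uM top concentration, duplicate wells; TaqMan qRT-PCR with ACTB, GAPDH, POLR2A normalization; 0.5% DMSO as negative control.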

Read-out in assay [4]: Glutathione S-Transferase (GSTA2), GSTA2 (gene 2939)
Put plainly: LTEA_HepaRG_GSTA2: Life Technologies and Expression Analysis (LTEA) Assay for Glutathione S-Transferase (GSTA2) using HepaRG (AID 2283497). The method in brief:
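Differentiated human HepaRG cells were exposed in duplicate for 48 h in serum-free induction medium, 8 points from 100 uM top in half-log steps, 0.5% DMSO. GSTA2 mRNA was measured by TaqMan qRT-PCR, normalized to ACTB, GAPDH and POLR2A; bidirectional fit versus DMSO.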

Read-out in assay [5]: Glutamate-cysteine ligase catalytic (GCLC), GCLC (gene 2729)
Description: LTEA_HepaRG_GCLC: Life Technologies and Expression Analysis (LTEA) Assay for Glutamate-cysteine ligase catalytic (GCLC) using HepaRG (AID 2283498). In short, it runs like this: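 Differentiated HepaRG cells exposed 48 h in serum-free induction medium, eight-point half-log series topping at 100 uM in 0.5% DMSO, duplicates. GCLC mRNA by qRT-PCR normalized to ACTB, GAPDH and POLR2A, fitted bidirectionally versus DMSO.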

Read-out in assay [6]: growth arrest and DNA damage 45 (GADD45G), GADD45G (gene 10912)
Description: LTEA_HepaRG_GADD45G: Life Technologies and Expression Analysis (LTEA) Assay for growth arrest and DNA damage 45 (GADD45G) using HepaRG (AID 2283499). The method in brief:
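HepaRG, 48 h exposure, top 100 uM, half-log 8-point series, 0.5% DMSO vehicle, duplicates. Readout: GADD45G transcript by qRT-PCR (Fluidigm array), housekeeping-normalised (ACTB/GAPDH/POLR2A). Bidirectional curve fit vs DMSO baseline.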

Read-out in assay [7]: Glutamate-cysteine ligase regulatory (GCLM), GCLM (gene 2730)
Put plainly: LTEA_HepaRG_GCLM: Life Technologies and Expression Analysis (LTEA) Assay for Glutamate-cysteine ligase regulatory (GCLM) using HepaRG (AID 2283500). The method in brief:
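Human liver HepaRG cultures receive test chemicals for 48 hours at up to 100 uM in 0.5% DMSO. GCLM expression is measured by qRT-PCR and analysed for increases or decreases against vehicle.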

Read-out in assay [8]: Heat shock 70 kDa protein 1 (HSPA1A), gene 3303
Description: LTEA_HepaRG_HSPA1A: Life Technologies and Expression Analysis (LTEA) Assay for Heat shock 70 kDa protein 1 (HSPA1A) using HepaRG (AID 2283502). In short, it runs like this:
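HSPA1A induction in human HepaRG liver cells is measured after 48 h of chemical treatment (100 uM maximum, 0.5% DMSO vehicle). Expression comes from qRT-PCR normalized to endogenous controls.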

Read-out in assay [9]: Hypoxia-inducible factor 1-alpha (Homo sapiens) (UniProt Q16665)
Put plainly: LTEA_HepaRG_HIF1A: Life Technologies and Expression Analysis (LTEA) Assay for Hypoxia-inducible factor 1 (HIF1A) Trancription factor using HepaRG (AID 2283503). The method in brief:
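HepaRG, 48 h exposure, 8-pt half-log series from 100 uM, 0.5% DMSO vehicle, duplicates. Readout: HIF1A transcript by qRT-PCR (Fluidigm array), housekeeping-normalised. Bidirectional curve fit vs DMSO baseline.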

Read-out in a further assay: HGF (gene 3082)
Description: LTEA_HepaRG_HGF: Life Technologies and Expression Analysis (LTEA) Assay for Hepatocyte Growth Facto (HGF) using HepaRG (AID 2283505). In short, it runs like this: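 HepaRG, 48 h dosing, 8-pt half-log series from 100 uM in 0.5% DMSO, duplicates. Readout: TaqMan qRT-PCR of HGF mRNA, housekeeping-normalized; bidirectional curve fit vs DMSO baseline.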

Read-out in assay [10]: Intercellular Adhesion Molecule 1 (ICAM1), ICAM1 (gene 3383)
Description: LTEA_HepaRG_ICAM1: Life Technologies and Expression Analysis (LTEA) Assay for Intercellular Adhesion Molecule 1 (ICAM1) using HepaRG (AID 2283507). In short, it runs like this:
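HepaRG, 48 h exposure, 8-pt half-log series from 100 uM, 0.5% DMSO vehicle, duplicates. Readout: TaqMan qRT-PCR mRNA, housekeeping-normalized (ACTB/GAPDH/POLR2A). Bidirectional curve fit vs DMSO baseline.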

Read-out in assay [11]: Insulin-like growth factor-binding protein 1 (IGFBP1), IGFBP1 (gene 3484)
Put plainly: LTEA_HepaRG_IGFBP1: Life Technologies and Expression Analysis (LTEA) Assay for Insulin-like growth factor-binding protein 1 (IGFBP1) using HepaRG (AID 2283508). In short, it runs like this: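 qRT-PCR mRNA read-out (TaqMan, Fluidigm array), normalised to three housekeeping genes; HepaRG cells, 48 h exposure, 8-pt half-log series from 100 uM, 0.5% DMSO vehicle; bidirectional curve fit vs DMSO baseline.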

Read-out in assay [12]: Interleukin 6 (IL6), IL6 (gene 3569)
Put plainly: LTEA_HepaRG_IL6: Life Technologies and Expression Analysis (LTEA) Assay for Interleukin 6 (IL6) using HepaRG (AID 2283509). In short, it runs like this:
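HepaRG cells exposed in duplicate for 48 h to eight half-log concentrations, top 100 uM, in 0.5% DMSO serum-free induction medium. mRNA measured by qRT-PCR, normalized to ACTB, GAPDH and POLR2A. Bidirectional fit versus DMSO.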

Read-out in assay [13]: Cytochrome P450 4A22 (Homo sapiens) (UniProt Q5TCH4)
Description: LTEA_HepaRG_CYP4A22: Life Technologies and Expression Analysis (LTEA) Assay for Cytochrome P450 4A22 (CYP4A22) using HepaRG (AID 2283495). In short, it runs like this:
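HepaRG, 48 h post-plating -> serum-free induction medium; dosed 48 h, duplicate, 8 conc. (100 uM top, half-log), 0.5% DMSO. Readout: CYP4A22 mRNA by qRT-PCR, ACTB/GAPDH/POLR2A normalization; gain/loss fit relative to DMSO.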

Read-out in assay [14]: Cytochrome P450 7A1 (Homo sapiens) (UniProt P22680)
Put plainly: LTEA_HepaRG_CYP7A1: Life Technologies and Expression Analysis (LTEA) Assay for Cytochrome P450 7A1 (CYP7A1) using HepaRG (AID 2283496). In short, it runs like this:
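Gene expression endpoint in human HepaRG liver cells treated for 48 h with test chemicals (up to 100 uM, 0.5% DMSO). Values come from bidirectional concentration-response fitting versus DMSO.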

Read-out in assay [15]: Glutathione S-transferase M3 (GSTM3), GSTM3 (gene 2947)
Description: LTEA_HepaRG_GSTM3: Life Technologies and Expression Analysis (LTEA) Assay for Glutathione S-transferase M3 (GSTM3) using HepaRG (AID 2283501). In short, it runs like this: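 qRT-PCR read-out of GSTM3 transcript, normalized to three housekeeping genes, from human HepaRG cells after 48 h chemical exposure. Eight-point half-log series, top 100 uM, 0.5% DMSO vehicle; gain or loss fitted relative to DMSO baseline.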

Read-out in assay [16]: 3-Hydroxy-3-Methylglutaryl-CoA Synthase 2 (HMGCS2), HMGCS2 (gene 3158)
Description: LTEA_HepaRG_HMGCS2: Life Technologies and Expression Analysis (LTEA) Assay for 3-Hydroxy-3-Methylglutaryl-CoA Synthase 2 (HMGCS2) using HepaRG (AID 2283504). In short, it runs like this: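 qRT-PCR read-out of HMGCS2 transcript, normalised to three housekeeping genes, in HepaRG cells after 48 h chemical exposure. Eight-point curves from 100 uM, half-log dilutions, 0.5% DMSO vehicle; gain or loss fitted relative to DMSO baseline.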

Read-out in assay [17]: Insulin Like Growth Factor 1 (IGF1), IGF1 (gene 3479)
Description: LTEA_HepaRG_IGF1: Life Technologies and Expression Analysis (LTEA) Assay for Insulin Like Growth Factor 1 (IGF1) using HepaRG (AID 2283506). The method in brief: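 Using human HepaRG liver cells, IGF1 transcript induction or suppression is measured 48 h after dosing across eight concentrations capped at 100 uM. Values derive from bidirectional concentration-response fitting with DMSO as baseline.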

The source made the active and inactive calls. How the source made its calls: active means hit-call score of the fitted dose curve at least 0.9, where 1 is the maximum; inactive means score below 0.9.

Sequence of Hypoxia-inducible factor 1-alpha (Homo sapiens) (Q16665 whole entry, looked up): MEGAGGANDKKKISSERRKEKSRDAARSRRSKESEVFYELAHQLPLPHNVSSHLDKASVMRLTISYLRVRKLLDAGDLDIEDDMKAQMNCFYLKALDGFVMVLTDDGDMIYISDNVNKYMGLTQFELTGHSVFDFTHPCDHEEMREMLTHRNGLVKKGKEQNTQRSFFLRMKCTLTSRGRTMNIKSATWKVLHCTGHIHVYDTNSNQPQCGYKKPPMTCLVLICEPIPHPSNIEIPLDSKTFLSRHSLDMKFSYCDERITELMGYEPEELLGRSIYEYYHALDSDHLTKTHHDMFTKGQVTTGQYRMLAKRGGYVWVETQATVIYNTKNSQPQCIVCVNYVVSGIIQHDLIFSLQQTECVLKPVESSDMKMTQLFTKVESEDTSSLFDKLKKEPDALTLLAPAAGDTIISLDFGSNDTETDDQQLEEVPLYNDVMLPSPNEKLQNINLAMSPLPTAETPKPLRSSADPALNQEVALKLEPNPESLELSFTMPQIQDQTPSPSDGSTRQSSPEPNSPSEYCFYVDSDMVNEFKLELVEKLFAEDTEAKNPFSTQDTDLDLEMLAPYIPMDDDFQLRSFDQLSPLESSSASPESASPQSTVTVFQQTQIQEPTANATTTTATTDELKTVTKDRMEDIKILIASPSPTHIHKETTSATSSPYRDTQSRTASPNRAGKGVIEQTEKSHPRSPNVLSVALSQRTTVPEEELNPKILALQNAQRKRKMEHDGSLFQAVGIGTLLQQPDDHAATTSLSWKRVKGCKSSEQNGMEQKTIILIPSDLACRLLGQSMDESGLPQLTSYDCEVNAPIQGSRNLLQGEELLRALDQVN
Sequence of Cytochrome P450 3A7 (Homo sapiens) (P24462 whole entry, looked up): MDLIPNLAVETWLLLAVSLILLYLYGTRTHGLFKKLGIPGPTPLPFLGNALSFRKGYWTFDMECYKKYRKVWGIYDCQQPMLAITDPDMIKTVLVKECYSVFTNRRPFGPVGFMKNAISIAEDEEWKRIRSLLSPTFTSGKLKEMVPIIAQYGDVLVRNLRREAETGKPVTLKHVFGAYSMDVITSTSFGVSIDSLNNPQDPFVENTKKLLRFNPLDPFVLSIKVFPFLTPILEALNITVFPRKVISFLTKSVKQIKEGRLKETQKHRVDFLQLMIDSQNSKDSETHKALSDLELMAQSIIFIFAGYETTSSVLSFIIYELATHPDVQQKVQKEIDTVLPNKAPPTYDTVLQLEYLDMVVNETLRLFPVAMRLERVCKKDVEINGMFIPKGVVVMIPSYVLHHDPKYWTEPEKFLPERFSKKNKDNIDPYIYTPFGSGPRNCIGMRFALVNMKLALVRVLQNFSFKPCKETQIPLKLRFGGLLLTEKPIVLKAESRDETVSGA

On to `C/C=C/C=C/C(=O)O`, for which the result (in [1]; in assay [2]; in [3]; with CYP3A5 (gene 1577); in assay [4]; in assay [6]) was inactive. In addition, the molecule was called inactive (in assay [7]; in assay [8]; in [9]; in the assay with HGF (gene 3082); in assay [10]; in assay [11]). Besides, the outcome in assay [12] was inactive. Besides, the AC50 in assay [5] is 256 nM (active).

Regarding `S=c1[nH]c2ccccc2s1`, the molecule was called inactive (in assay [1]; in assay [2]; in assay [3]; with CYP3A5 (gene 1577); in assay [13]; in assay [14]). Moreover, the molecule was called inactive in assay [4], in assay [5], in assay [6], in assay [15], in assay [8] and in assay [9]. Further, the outcome (in assay [16]; in the assay with HGF (gene 3082); in assay [10]; in assay [11]; in assay [12]) was inactive.

Consider `CC(=O)OCC(COC(C)=O)OC(C)=O`, for which the outcome (in assay [1]; in assay [2]; in assay [3]; in the assay with CYP3A5 (gene 1577); in [13]; in assay [14]) was inactive. The call (in assay [4]; in [5]; in [6]; in [8]; in [9]; in the assay with HGF (gene 3082)) was inactive. Further, the molecule was called inactive in assay [10], in assay [11] and in assay [12].

For `NC=O`, the molecule was classed as inactive (in assay [1]; in [2]; in assay [3]; in the assay with CYP3A5 (gene 1577); in assay [13]; in assay [14]). Besides, the outcome (in assay [4]; in assay [5]; in [6]; in assay [8]; in [9]; with HGF (gene 3082)) was inactive. Moreover, the outcome in assay [17], in [10], in assay [11] and in assay [12] was inactive.

As a reminder, the AC50 is the concentration at which the activity in the assay is half-maximal.

These data come from PubChem BioAssay (EPA / NIEHS).
